Where a name gives a salt, the structure may show the parent alone. ± gives the uncertainty stated by the source.
Test system: Candida albicans SNY425 biofilm
Assay: biofilm OD600 with compound plus antifungal (OD600 (absorbance)); higher = more biofilm remaining
[1] = assay detail: disruption of 24-h mature biofilm (compound + antifungal for a second 24 h)
[2] = assay detail: sustained inhibition (compound + antifungal during 90-min adherence and 24-h growth)

Compound | biofilm OD600 [1] | biofilm OD600 [2]
CCCC[C@@H](C=O)NC(=O)OC(C)(C)C + CC[C@H](C)C[C@H](C)CCCCCCCCC(=O)N[C@H]1C[C@@H](O)[C@@H](NCCN)NC(=O)[C@@H]2[C@@H](O)CCN2C(=O)[C@H]([C@H](O)CCN)NC(=O)[C@H]([C@H](O)[C@@H](O)c2ccc(O)cc2)NC(=O)[C@@H]2C[C@@H](O)CN2C(=O)[C@H]([C@@H](C)O)NC1=O [caspofungin] (first compound 12.5 µM) | 0.254 ± 0.0097 | 0.167 ± 0.0058
CCOC(=O)c1ccc(OC(=O)CCCCCNC(=N)N)cc1 [Gabexate mesylate] + CC[C@H](C)C[C@H](C)CCCCCCCCC(=O)N[C@H]1C[C@@H](O)[C@@H](NCCN)NC(=O)[C@@H]2[C@@H](O)CCN2C(=O)[C@H]([C@H](O)CCN)NC(=O)[C@H]([C@H](O)[C@@H](O)c2ccc(O)cc2)NC(=O)[C@@H]2C[C@@H](O)CN2C(=O)[C@H]([C@@H](C)O)NC1=O [caspofungin] (first compound 12.5 µM) | 0.26 ± 0.0083 | 0.181 ± 0.006
CNC(=O)[C@H](Cc1c[nH]c2ccccc12)NC(=O)[C@@H](CC(=O)NO)CC(C)C + CC[C@H](C)C[C@H](C)CCCCCCCCC(=O)N[C@H]1C[C@@H](O)[C@@H](NCCN)NC(=O)[C@@H]2[C@@H](O)CCN2C(=O)[C@H]([C@H](O)CCN)NC(=O)[C@H]([C@H](O)[C@@H](O)c2ccc(O)cc2)NC(=O)[C@@H]2C[C@@H](O)CN2C(=O)[C@H]([C@@H](C)O)NC1=O [caspofungin] (first compound 12.5 µM) | 0.278 ± 0.01 | 0.187 ± 0.0076
O=C[C@@H]1CCCN1C(=O)[C@@H]1CCCN1C(=O)OCc1ccccc1 [Z-Prolyl-prolinal] + C[C@@H]1[C@H](O)[C@@H](C)/C=C/C=C/C=C/C=C/C=C/C=C/C=C/[C@H](O[C@@H]2O[C@H](C)[C@@H](O)[C@H](N)[C@@H]2O)C[C@@H]2O[C@](O)(C[C@@H](O)C[C@@H](O)[C@H](O)CC[C@@H](O)C[C@@H](O)CC(=O)O[C@H]1C)C[C@H](O)[C@H]2C(=O)O [amphotericin B] (first compound 12.5 µM) | 0.262 ± 0.013 | 0.156 ± 0.0083
N[C@H](C(=O)O)[C@@H]1CC(Cl)=NO1 [Acivicin] + CC[C@H](C)C[C@H](C)CCCCCCCCC(=O)N[C@H]1C[C@@H](O)[C@@H](NCCN)NC(=O)[C@@H]2[C@@H](O)CCN2C(=O)[C@H]([C@H](O)CCN)NC(=O)[C@H]([C@H](O)[C@@H](O)c2ccc(O)cc2)NC(=O)[C@@H]2C[C@@H](O)CN2C(=O)[C@H]([C@@H](C)O)NC1=O [caspofungin] (first compound 4 µM) | 0.296 ± 0.012 | 0.163 ± 0.0049
